The whole screen tested about 52,000 compounds, of which about 4,300 (8.3%) were called active. The list comes from a sample in which actives are over-represented; it also holds similar structures and randomly drawn compounds. Values without a mark were called inactive. Rule as the data show it: active = survival mostly below about 52% (no sharp cut-off); inactive = mostly above about 56%.

The test system of the experiment is DeltatarO mutant. Kind of experiment: growth inhibition of S. aureus wild type versus tarO mutant, primary screen, teichoic acid synthesis inhibitors, RN4220, OD600 (AID 463173). The following applies: OD600, 18 h, hits give low values, screened at 18.75 µg/mL (by protocol).
For `CC(C)c1ccc(C2=CC(c3cccc(Cl)c3)n3c(nc4ccccc43)N2)cc1` (centres undefined), the survival was 76%. For `O=C(NCCS(=O)(=O)N1CCN(c2ccccc2F)CC1)C1CC(=O)N(c2ccc(F)cc2)C1` (centres undefined) the value was 90%; for `O=S(=O)(Nc1cccc(-c2ccc(N3CCCCCC3)nn2)c1)c1ccc(F)cc1`, 79%. In the case of `Cc1cccc(CCNC(=O)c2ccc3c(c2)nc2n3CCCCC2)c1`, the survival is 77%. In the case of `Cc1cccc(N2C(=O)C(CC(=O)Nc3cccc(F)c3)N(CCc3ccncc3)C2=O)c1` (centres undefined), the survival is 75%. For `CCOc1ccc(CNC(=O)c2ccc3c(c2)nc2n3CCOC2)cc1OC` the value was 6% (active); for `CCCn1c(CCC(=O)Nc2ccccc2OC)nc2cccnc21`, 88%. As to `COc1ccc(C(=O)Nc2ccccc2-c2nc3ccccc3s2)cc1OC`, the survival was 7% (active). `CCc1nn(CC(=O)NCCN(CC(C)C)CC(C)C)c(=O)c2cc3sc(C)cc3n12`: the survival is 68%. Consider `Cc1ccc(Nc2c(-c3ccc(C)cc3)nc3cnccn23)cc1`, for which the survival was 35% (active).

As for `CC(C)Oc1ccc(CNC(=O)Cn2c(=O)oc3ccccc32)cc1`, the survival is 77%. For `O=S(=O)(NCCS(=O)(=O)N1CCN(c2ccccc2)CC1)c1ccc(Br)cc1` the value was 91%; for `O=C(O)CC1c2ccccc2CCN1C(=O)Nc1cc(Cl)ccc1Cl` (centres undefined), 94%; for `CCN1CCN(c2oc(-c3ccc(COc4ccc(OC)cc4)o3)nc2C#N)CC1`, 49% (active). As to `COc1cccc(-c2ccc3c(N)c(C(=O)NCc4ccc(Cl)cc4)sc3n2)c1`, the survival was 41% (active). `Cc1oc2cc3oc(=O)c(CC(=O)N4CCCCC4)c(C)c3cc2c1C`: the survival is 73%. Consider `CCn1cc(S(=O)(=O)c2cccc(C)c2)c(=O)c2cc(F)c(N3CCCC(C)C3)cc21` (centres undefined), for which the survival was 84%. For `COc1ccc(N2CC(NC(=O)Cc3cccs3)CC2=O)cc1OC` (centres undefined) the value was 94%; for `CC(=O)c1ccc(N2CCN(C(=O)Nc3cn(CC(C)C)c(=O)c4ccccc34)CC2)cc1`, 80%. Take `CCOC(=O)c1cnc2ccc(Cl)cc2c1Nc1ccc(N2CCOCC2)cc1`: the survival is 0% (active). On to `O=C(c1ccc2c(c1)N(Cc1ccc(Cl)cc1)C(=O)c1ccccc1S2(=O)=O)N1CCOCC1`, for which the survival was 96%.

Turning to `COc1ccc(C(=O)NCC(c2cccnc2)N2CCN(c3ccccc3F)CC2)cc1OC` (centres undefined), the survival is 86%. In the case of `COC(=O)c1cc2oc3ccccc3c2n1Cc1cccc(C)c1`, the survival was 31% (active).

On to `CCOC(=O)C1=C(CS(=O)(=O)c2cccc(C(F)(F)F)c2)NC(=O)NC1c1cccc(OC)c1` (centres undefined), for which the survival is 48%.

With `Cc1oc(-c2ccccc2Cl)nc1CS(=O)(=O)CC(=O)NC(C)c1ccccc1` (centres undefined), the survival was 63%.

On to `CC(C)OC(=O)c1cccc(NC(=O)Cn2nnc3sc4c(c3c2=O)CCCC4)c1`, for which the survival is 75%. In the case of `COc1cccc(CNC(=O)CCC(=O)N2CC(C)Sc3ccccc32)c1` (centres undefined), the survival was 51% (active). For `CCOc1ccc(CNCc2c(C(=O)O)n(Cc3ccc(C)cc3)c3cc(C)ccc23)cc1`, the survival was 12% (active).

As to `Cc1ccc(Nc2c(-c3ccc(C)cc3)nc3ccc(C)cn23)cc1`, the survival was 117%. On to `CCOC(=O)c1c(NC(=O)c2cc3ccccc3c(=O)o2)sc2c1CCC(C)C2` (centres undefined), for which the survival is 129%.

On to `Cc1ccc(CN2CCSc3ccc(C(=O)N4CCN(c5ccccc5)CC4)cc32)cc1`, for which the survival is 63%. As to `CCCCSCCCNC(=O)c1cn(C)c2ccc(S(=O)(=O)N3CCCCCC3)cc2c1=O`, the survival is 63%. Take `CCc1ccc(NC(=O)CSc2cn(CC(=O)N3CCCC3)c3ccccc23)cc1`: the survival is 97%. The value for `CCOc1ccc(N(CC(=O)Nc2ccccc2CC)S(=O)(=O)c2c(C)noc2C)cc1` was 79%; that for `Cc1c(C(=O)N(Cc2ccc(N(C)C)cc2)CC2CCCO2)oc2ccc(Br)cc12` (centres undefined) was 58%; that for `COc1ccc(CN(C(=O)Nc2cccc(Cl)c2)c2ccccn2)cc1OC` was 92%. For `Cc1cccc(C)c1-n1ncc(C(=O)N2CCN(c3ccccn3)CC2)c1C1CCN(C(=O)OC(C)(C)C)CC1` the value was 81%. For the compound `Cc1ccc(OCc2nc(-c3ccc(C(=O)N4CCN(c5ccc(Cl)cc5)CC4)cc3)oc2C)cc1`, the survival was 76%. For the compound `COc1cccc(Cn2nnc(C(=O)NCc3ccc(Cl)cc3Cl)c2N)c1`, the survival is 71%. For `COCc1cc(C)nc2c1C(=O)NC(c1ccc(NC(C)=O)cc1)N2Cc1ccccc1` (centres undefined) the value was 74%. Regarding `COCCCNC(=O)C(=O)NCC(c1ccc2c(c1)OCO2)N1CCOCC1` (centres undefined), the survival is 95%. For the compound `CCc1ccc(C2=C(C)C(N3CCC(C(=O)NCc4ccccc4)CC3)=NS2(=O)=O)cc1`, the survival was 89%.

Regarding `O=C(CCSCc1ccccc1Cl)N1CCN(c2ccc(F)cc2)CC1`, the survival is 66%. Consider `CN1C(C(=O)c2ccccc2)=C(OC(=O)c2ccc(Br)cc2)c2ccccc2S1(=O)=O`, for which the survival is 123%.

For the compound `Cc1ccc2oc(-c3ccc(C)c(NC(=O)c4ccc5c(c4)OCCO5)c3)nc2c1`, the survival is 48%.

Regarding `COc1ccc2c(c1)-c1nc(NC(=O)c3ccc(C)cc3)sc1CC2`, the survival is 5% (active). As to `Cc1cccc(-c2nnc(SCC(=O)N3CCCc4ccccc43)o2)c1`, the survival is 11% (active). For `CSc1ccc(CCNC(=O)CCn2c(=O)c3cccn3c3ccc(F)cc32)cc1` the value was 48%; for `COc1cccc(Cn2c(NCc3ccc(C)cc3)nc3c2c(=O)n(C)c(=O)n3C)c1`, 79%; for `COc1ccc(-c2cc(C(F)(F)F)nc(SCC(=O)NCCc3ccccc3)n2)cc1OC`, 58%. Take `O=C(Nc1ccc(O)c(-c2nc3ccccc3o2)c1)c1ccc(-c2cccc(Cl)c2)o1`: the survival was 49%. Consider `Cc1ccc(-n2ncc3c(N4CCN(CCO)CC4)ncnc32)cc1Cl`, for which the survival was 101%. For `CCc1ccccc1N(CC)C(=O)c1cc2c(s1)-c1ccccc1SC2`, the survival was -1% (active). Take `O=C(Nc1ccc(C(=O)N2CCN(c3cccc(Cl)c3)CC2)cc1)c1nsc2ccccc12`: the survival is 79%. Regarding `CC(C)NC(=O)CCSc1ccc(Cl)cc1`, the survival is 93%.

Turning to `COCCCNC(=O)CSc1nc2cc(OC)c(OC)cc2c2nc(-c3ccccc3)nn12`, the survival is 78%.

Consider `O=C(Cn1c(=O)nc(-c2ccccc2)c2ccccc21)Nc1ccc(Cl)c(C(F)(F)F)c1`, for which the survival is 90%. On to `COC(=O)c1c(NC(=O)c2cc3nc(-c4ccc(Br)cc4)cc(C(F)(F)F)n3n2)sc2c1CCCC2`, for which the survival is 70%. Turning to `Cc1ccc(-c2nnc(Nc3ccc(C(N)=O)cc3)c3ccccc23)cc1S(=O)(=O)N1CCCCC1`, the survival is 128%. Turning to `CCOC(=O)c1cc2c(=O)n3ccccc3nc2n(CC(C)C)c1=NC(=O)c1cc2ccccc2o1`, the survival is 59%.

Regarding `COc1ccc(/C=C/C(=O)Nc2ccc(C)cc2)cc1`, the survival was 77%. `O=C(NCc1ccccc1F)C(=O)NCC(c1ccco1)S(=O)(=O)c1ccccc1` (centres undefined): the survival was -5% (active). In the case of `COc1cc2c(-c3ccccc3O)nc3c(c(C)nn3-c3ccccc3)c2cc1OC`, the survival is 68%. Take `Cc1ccc(S(=O)(=O)N(C#N)c2nc(C)cc(C)n2)cc1`: the survival was 71%. For `Cc1ccc2c(CC(=O)Nc3c(C(=O)Nc4cccc(Cl)c4)oc4ccccc34)coc2c1C` the value was 62%. For `CCCCC(=O)OC1=C(C(=O)c2ccccc2)N(C)S(=O)(=O)c2ccccc21` the value was 104%; for `O=C(Nc1nc2n(n1)C(c1ccc(F)cc1)C=C(c1ccc(Cl)cc1)N2)c1ccco1` (centres undefined), 16% (active); for `COc1ccccc1C(=O)N1CCC(c2c[nH]c3ccccc23)(c2c[nH]c3ccccc23)CC1`, 98%. For `c1ccc(-c2nc3ccccn3c2NC2CCCC2)nc1`, the survival was 1% (active). Consider `CCc1ccccc1N1C(=O)N(Cc2ccc(C#N)cc2)c2ccccc2S1(=O)=O`, for which the survival was 120%. On to `Cc1nc(C)c(-c2ccc(SCC(=O)Nc3ccc(Cl)c(Cl)c3)nn2)s1`, for which the survival is 46% (active). As to `Cc1nc2nc(SCC(=O)NC3CCCCC3)nn2c(C)c1Cc1ccccc1Cl`, the survival is 25% (active). The value for `Cc1cc(C)c(S(=O)(=O)NCC(c2ccc(N(C)C)cc2)N2CCOCC2)c(C)c1` (centres undefined) was 69%; that for `Cc1ccc(NS(=O)(=O)c2ccc3[nH]c4c(c3c2)CCCCCC4)cc1` was 84%; that for `CCOc1ccc(-c2cnc(NCc3ccc(OC)cc3OC)n2C)cc1` was 37% (active). For the compound `COc1cccc(N2CC(NC(=O)COc3ccc4ccccc4c3)CC2=O)c1` (centres undefined), the survival is 107%. Turning to `Cc1ccc2c(c1)CC(C)N2S(=O)(=O)c1nnc(NC(=O)CC(C)C)s1` (centres undefined), the survival is 59%. Turning to `CC(=O)c1cccc(NC(=O)c2cnn(-c3cccc(C)c3)c2-n2cccc2)c1`, the survival is 99%. Regarding `Cc1ccc(-n2nc3c(=O)n(CCCC(=O)NC(C)c4ccccc4)nc(C)c3c2C)cc1` (centres undefined), the survival is 67%.

`CCC(=O)N1c2ccccc2CC1C(=O)NCCN1CCN(c2cccc(C)c2C)CC1` (centres undefined): the survival is 77%. In the case of `COc1cc(/C=C(\C#N)c2nc3ccccc3n2C)cc(OC)c1OC`, the survival was 47% (active). Consider `Cc1nnc2c3ccccc3nc(N3CCN(c4cccc(Cl)c4)CC3)n12`, for which the survival is 92%. For `Cc1ccc(C)c(N2CCN(C(=O)c3ccc(NC(=O)c4nsc5ccccc45)cc3)CC2)c1` the value was 67%; for `CCOc1ccc(NC(=O)C(=O)NCCc2csc(-c3ccc(C(F)(F)F)cc3)n2)cc1`, 94%; for `CC(NC(=O)c1ccc2c(c1)N(Cc1cccc(F)c1)C(=O)c1ccccc1S2)c1ccccc1` (centres undefined), 89%. For the compound `CC1CCN(C(=O)CSc2nc(-c3ccc(F)cc3)cc(C(F)(F)F)n2)CC1`, the survival was 37% (active). `CCOc1cc(CNC(=O)c2cc(-c3ccccc3)n[nH]2)cc(OCC)c1OCC`: the survival is 98%. Regarding `CC(O)c1nc2ccccc2n1Cc1ccccc1` (centres undefined), the survival was 57%.

With `COc1cccc(NC(=O)Nc2ccc3snnc3c2)c1`, the survival was 68%. For the compound `CC(=O)c1ccc(N2CCN(S(=O)(=O)c3ccc(-c4cc(C)no4)s3)CC2)cc1`, the survival is -5% (active). Regarding `Cc1cccc(-c2nc3c4ccccc4nc(N4CCN(c5cccc(Cl)c5)CC4)n3n2)c1`, the survival is 71%. As to `COc1ccc(NC(=O)c2sc3nc(-c4cc5cccc(OC)c5oc4=O)[nH]c(=O)c3c2C)cc1`, the survival is 46%. On to `Cc1ccc(Cl)cc1N1CCN(C(=O)C2CCN(S(=O)(=O)Cc3ccccc3)CC2)CC1`, for which the survival is 72%. For the compound `CCOc1cc(C(=O)Nc2ccc3oc(-c4ccc(F)cc4Cl)nc3c2)cc(OCC)c1OCC`, the survival is 64%. Turning to `CCC(C)c1ccccc1OCC(=O)Nc1ccc(S(=O)(=O)Nc2cc(C)on2)cc1` (centres undefined), the survival was 80%. For `Cc1ccc(CNC(=O)Cc2c(C)c3c(cc(C)c4c(C)coc43)oc2=O)cc1` the value was 100%; for `C#CCn1cc(/C=C(/C#N)C(=O)Nc2ccccc2)c2ccccc21`, 54%. As for `O=C(NC1CC(=O)N(c2ccc(Cl)cc2)C1)c1ccc2c(c1)OCO2` (centres undefined), the survival is 78%. For the compound `Cc1ccccc1N(C)S(=O)(=O)c1nnc(NC(=O)c2ccccc2F)s1`, the survival was 27% (active).

The record behind these values is PubChem BioAssay AID463173 (ICCB-Longwood Screening Facility, Harvard Medical School, 2010).
